An excerpt weighted towards active compounds, which were near 3.9% of everything screened.
FH mod: Identification of activators of human fumarate hydratase by quantitative high-throughput screening. FH coupled MDH/diaphorase resazurin fluorescence, 15 min. AID 1347055, 2019. Fumarate hydratase, mitochondrial (Homo sapiens), P07954. Potency, µM (highest dose often 79.9 µM), hits mostly inhibitors. actives 0.22% (n = 54,000); note: the screen sought activators but most active calls are inhibition curves; nearly all actives have a fitted effect of over 45% in size
GALC G270D act: enhancers of human galactocerebrosidase G270D mutant activity in cells; actives 0.1% (n = 45,000); 145M-Twi-hGALC-G270D cells (Twitcher mouse brain line with human GALC G270D), HMU-beta-Gal fluorescence, 48 h; Potency, µM (doses to about 57.5 µM), actives largely listed as activators; note: nearly all actives have a fitted effect of over 65% in size
Target sequence (P54803 whole entry G286D): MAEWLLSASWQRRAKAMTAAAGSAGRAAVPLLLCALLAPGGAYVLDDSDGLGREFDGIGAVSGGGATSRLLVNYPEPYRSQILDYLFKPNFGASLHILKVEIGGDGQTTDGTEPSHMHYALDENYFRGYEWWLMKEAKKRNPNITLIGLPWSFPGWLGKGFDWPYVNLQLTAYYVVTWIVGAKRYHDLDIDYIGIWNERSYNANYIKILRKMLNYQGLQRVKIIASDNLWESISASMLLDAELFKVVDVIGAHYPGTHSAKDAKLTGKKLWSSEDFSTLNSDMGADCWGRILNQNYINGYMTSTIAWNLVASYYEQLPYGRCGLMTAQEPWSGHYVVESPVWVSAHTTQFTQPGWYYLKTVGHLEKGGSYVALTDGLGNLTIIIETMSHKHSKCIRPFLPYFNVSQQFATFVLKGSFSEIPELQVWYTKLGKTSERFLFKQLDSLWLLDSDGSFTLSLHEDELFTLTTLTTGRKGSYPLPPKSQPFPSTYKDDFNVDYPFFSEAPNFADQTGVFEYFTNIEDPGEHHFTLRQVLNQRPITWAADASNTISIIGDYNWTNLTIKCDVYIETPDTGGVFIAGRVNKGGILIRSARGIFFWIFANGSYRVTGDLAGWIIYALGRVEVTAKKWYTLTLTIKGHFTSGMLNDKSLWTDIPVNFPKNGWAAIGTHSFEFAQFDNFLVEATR
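Brain-derived Twitcher mouse 145M-Twi cells stably expressing human GALC-G270D or wild-type GALC, treated live, then residual GALC activity read by fluorescence of HMU-b-Gal substrate (0.1 mM final) in citrate-phosphate buffer pH 5.2 with sodium taurocholate. Signal increase indicates enhancement.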
p53null 39C kill: kills p53 null cells at the nonpermissive temperature | H1299 p53-null (neo) cells, 39C, ATPlite viability, 24 h | Potency, µM (doses to about 46.1 µM), most hits filed as cytotoxic | actives 0.97% (n = 55,000) | AID 904; note: nearly all actives have a fitted effect of over 50% in size
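Luminescent ATP signal reported cell survival after H1299 lines (neo, p53 null; or p53 A138V) received up to 46 uM compound and 24 hr incubation at 39C.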
NTMT1 inh: inhibitors of human N-terminal methyltransferase NTMT1 | NTMT1 MTase-Glo SAH luminescence, purified enzyme | Potency, µM (highest dose often 114 µM), usual class: inhibitors | AID 1645870 | actives 2.5% (n = 59,000) | Q9BV86; note: nearly all actives have a fitted effect of over 65% in size
p53null 32C kill: selectivity test: cytotoxicity in p53 null cells, permissive temperature; actives 0.62% (n = 55,000); H1299-neo p53 null cells, ATP luminescence, 24 h, 32C; Potency, µM (series often up to 46.1 µM), actives largely listed as cytotoxic; note: nearly all actives have a fitted effect of over 55% in size
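Luminescent ATP readout gave cell viability of p53-null H1299-neo cells after a 24 h compound exposure at the permissive 32C. Titrations ran up to 46 uM, and AC50s were fitted with the standard Hill equation.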
GPR32 ag: GPR32 (DRV1) agonism, beta-arrestin recruitment; O75388; CHO-K1 GPR32 beta-arrestin PathHunter luminescence, 90 min; zero percent set by DMSO-only wells; activation, % at 76.9 µM; actives 2.5% (n = 48,000);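 active = activation of at least 60% and not above a set upper limit, about 1 call in 100 departs from these limits; inconclusive = activation of 40% to 60%, or above that upper limit; inactive = activation under 40%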
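PathHunter enzyme-fragment complementation, CHO-K1 GPR32 stable line; 2,500 cells/well, overnight attach; cpd 90 min 37 °C 5% CO2; detection reagent 1 h RT; chemiluminescence. DMSO = EC0.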
Hits are given with their value; – = inactive; ? = inconclusive; · = no result given; ! = not confirmed by another sample; [ ] = another dose, or the depositor's remark. Unless noted, calls come from the whole dose curve; as a rule, active = well fitted curve in the direction sought with a large enough effect; inconclusive = small, poorly fitted or top-dose-only effect, or another doubt; inactive = no such curve, though single readings can be large; an effect the other way counts as inactive or inconclusive.

SMILES	FH mod	GALC G270D act	p53null 39C kill	NTMT1 inh	p53null 32C kill	GPR32 ag
CNCC(=O)Nc1ccc(Cl)cc1C(=O)c1ccc[nH]1	·	·	·	–	·	·
COc1ccccc1-c1cc2nc(C)c(CCC(=O)NCc3cccc(Cl)c3)c(C)n2n1	?	–	–	89µM	–	–
CCCCC(CC)CNC(=O)c1ccc2c(=O)n(Cc3ccc(OC)cc3)c(=O)[nH]c2c1 (stereo not drawn)	–	–	–	–	–	–
Cc1cccc(C(=O)NCCc2sc(-c3ccccc3)nc2C)c1	–	–	–	?	–	78
CCOC(=O)c1nn(-c2ccc(OC)cc2)c(=O)c2c(N)scc12	·	·	·	13µM	·	·
C[C@@H]1N=C(N)NC(N(C)C)=N1	–	·	·	–	·	·
NS(=O)(=O)Nc1ncnc(OCCOc2ncc(Br)cn2)c1-c1ccc(Br)cc1	–	·	·	?	·	·
CC(C)C[C@H](CC(=O)NO)C(=O)N[C@@H](Cc1ccc2ccccc2c1)C(=O)N[C@@H](C)C(=O)NCCN	–	·	·	–	·	·
Cc1ccc(-n2ncc3c(NC4CCCC4)ncnc32)cc1	–	–	?	–	7.94µM	112.3
COC(=O)c1cc(C)nc2c1c(=O)nc(SCc1c(C)cc(C)cc1C)n2C1CC1	?	–	13µM	–	–	–
CCOC(=O)C1CCCN(C(=O)c2cc3c(=O)n(C)c4ccccc4c3s2)C1 (stereo not drawn)	?	–	–	–	–	103.3
CC1(C)CC[C@]2(C(=O)O)[C@H](O)C[C@]3(C)C(=CCC4[C@@]5(C)CC[C@H](O[C@@H]6OC[C@@H](O)[C@H](O)[C@H]6O)[C@@](C)(C(=O)O)C5CC[C@]43C)[C@@H]2C1 (stereo partly drawn)	–	·	·	–[12.6 µM]	·	·
COc1ccc(OC)c(CNC(=O)Nc2cn(CC(C)C)c(=O)c3ccccc23)c1	32µM[activator]	–	–	–	–	–
Cn1cc(-c2cc(Oc3cc(F)c(NC(=O)C4(C(=O)Nc5ccccc5)CC4)cc3F)ccn2)cn1	?	·	·	–	·	·
O=C(CSc1nc(Nc2ccccc2)c2ccccc2n1)c1ccc(Cl)cc1	–	–	–	–	–	108.1
Cc1cccc(CNC(=O)CCCN2C(=O)CCn3nc(-c4cn(C)c5ccccc45)cc32)c1	–	–	?	–	–	–
Cc1ccc(NC(=O)CSc2n[nH]c(-c3ccc(F)cc3)n2)cc1F	–	–	–	–	–	67
CC(C(=O)O)C1CCC2(C)C3C(=O)C=C4C(CCC(=O)C4(C)C)C3(C)CCC12C (stereo not drawn)	–	·	·	–	·	·
CC(=O)Nc1sc2c(c1-c1nc3ccccc3s1)CNC2	–	·	·	79.4µM!	·	·
CCOC(=O)CSc1nc2ccc(NC(=O)COc3ccccc3)cc2s1	–	–	–	–	–	61.1
CC(=O)Nc1ccc(S(=O)(=O)Nc2nc3n(n2)C(c2ccccc2)C=C(c2ccc(Cl)cc2)N3)cc1 (stereo not drawn)	–	–	–	–	–	84
Cc1cccn2c(=O)cc(CSc3nnc(NC(=O)COc4ccccc4)s3)nc12	–	–	–	40µM	–	–
CCN(CC)c1ccc(NC(=O)c2cccn2-c2nnc(N3CCCCC3)s2)c(C)c1	?	–	–	?	–	76
CC(C)(Nc1nc(-c2ccccc2C(F)(F)F)nc2ccccc12)c1ccc(-c2cccc(C(F)(F)F)c2)cc1	·	·	·	–	·	·
COc1cccc(CNC(=O)C2CCN(C(=O)c3cnn(-c4ccccc4)c3-n3cccc3)CC2)c1	–	–	–	?	–	–
SMILES	FH mod	GALC G270D act	p53null 39C kill	NTMT1 inh	p53null 32C kill	GPR32 ag
Cc1ccc(-n2ncc3c(N(CCO)Cc4ccccc4)ncnc32)cc1	–	–	–	–	–	–
CCOc1ccc(Cc2nccc3cc(OCC)c(OCC)cc23)cc1OCC	–	–	·	–	·	88.3
COc1ccc(NC(=O)c2c(C)oc3ccc(O)c(CN4CCCC(C)C4)c23)cc1 (stereo not drawn)	·	·	–	·	–	61
C[C@](N)(Cc1ccc(O)c(O)c1)C(=O)O	?	–	·	35µM	·	–
CC(CCc1ccccc1)NC(=O)CSc1n[nH]c(-c2ccccc2Cl)n1 (stereo not drawn)	–	–	–	–	–	–
Clc1ccccc1-c1nc(NCc2ccc(-c3cccnc3)cc2)c2ccccc2n1	·	·	·	–	·	·
CC(=O)c1cccc(NC(=O)c2nc3ccccc3n(C)c2=O)c1	–	–	2.51µM	25.1µM	2.82µM	62.1
CC(C)c1ccccc1-c1nccc(NCc2ccc(-c3cccnc3)cc2)n1	·	·	·	–	·	·

High-throughput results (PubChem)
